Here are results for 67 compounds from PubChem BioAssay AID1851 (National Center for Advancing Translational Sciences (NCATS), 2009).

Where “and” joins values, the source holds several entries; their conditions need not be identical. Equal entries are not always repeated. Among all 16,000 compounds or so, about 2,600 (16%) were called active. Not shown: some 20% with an inconclusive outcome. The call rests on the fitted dose curve; in most records, active means well fitted curve in the direction sought with a large enough effect; inconclusive means small, poorly fitted or top-dose-only effect, or effect the other way; inactive means no such curve, though single readings can be large or run the other way. The list is a sample of the results.
On the % scale 0 is the no-effect control and ±100 the full control effect.

The test deals with Cytochrome P450 2D6 (Homo sapiens) (UniProt P10635). The test is described as follows: Cytochrome panel assay with activity outcomes. The conditions noted are these: recombinant CYP, pro-luciferin dealkylation, luminescence, p450-cyp2d6; series mostly up to 57.1 µM.
Chain of Cytochrome P450 2D6 (Homo sapiens) (P10635 whole entry, looked up): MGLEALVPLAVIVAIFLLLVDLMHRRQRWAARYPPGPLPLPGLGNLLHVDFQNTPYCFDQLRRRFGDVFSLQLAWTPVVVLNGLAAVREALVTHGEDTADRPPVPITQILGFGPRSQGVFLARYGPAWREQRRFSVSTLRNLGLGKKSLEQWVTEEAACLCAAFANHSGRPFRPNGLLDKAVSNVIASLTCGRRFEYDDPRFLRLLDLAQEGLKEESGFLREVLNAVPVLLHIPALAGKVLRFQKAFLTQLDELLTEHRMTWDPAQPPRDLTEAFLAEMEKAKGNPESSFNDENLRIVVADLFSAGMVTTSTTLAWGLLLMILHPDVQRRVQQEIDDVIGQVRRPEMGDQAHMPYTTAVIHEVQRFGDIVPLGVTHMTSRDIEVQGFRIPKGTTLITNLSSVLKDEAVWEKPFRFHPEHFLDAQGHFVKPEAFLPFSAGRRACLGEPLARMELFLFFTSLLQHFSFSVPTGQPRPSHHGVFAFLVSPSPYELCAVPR
In the case of `O=C(O)c1[nH]c2c([N+](=O)[O-])cc([N+](=O)[O-])cc2c1C(=O)O`, the activity, negative = inhibition was 11.1% [at 11.4 µM] (inactive).

In general, AC50 refers to the concentration at which the activity in the assay is half-maximal. On to `CCNc1ncc2nc(-c3cn(C)c4ccccc34)c(=O)n(Cc3cccc(OC)c3)c2n1`, for which the AC50 entry is “inactive”.

As to `COC(=O)[C@@]1(Cc2ccccc2)[C@H]2c3cc(C(=O)N4CCCC4)n(Cc4cccc5ccccc45)c3C[C@H]2CN1C(=O)c1ccccc1`, the AC50 entry was “inactive”.

In the case of `COn1c(-c2ccccc2)nc2c1CCc1nonc1-2`, the AC50 result is “inactive”.

In the case of `O=S(=O)(/N=C(/Nc1ccccn1)c1ccccc1)c1ccccc1`, the AC50 entry was “inactive”.

Regarding `CC1CC(C)CN(CCCNC(=O)C2CCCN(c3nnc(N4CCCC4=O)s3)C2)C1` (configuration not stated), the AC50 result is “inactive”.

For `C[C@@H]1Cc2ccccc2N1NC(=O)c1ccc(Cl)c(S(N)=O)c1` (some centres not stated), the AC50 result was “inactive”.

Consider `O=[N+]([O-])c1cccc2c[nH]nc12`, for which the AC50 entry is “inactive”.

With `O=C(c1cnccn1)N1CCC2(CC1)CCN(C(c1ccccc1)c1ccccc1)CC2`, the AC50 is 3.98 µM (active).

For `O=C(COc1ccc2ccccc2c1)Nc1ccc(Cc2ccncc2)cc1`, the AC50 was 0.355 µM (active).

As for `COCCn1c(=O)c(-c2cccc(C#N)c2)nc2cnc(N3CCN(C)CC3)nc21`, the AC50 result is “inactive”.

For `O=[N+]([O-])c1ccc(Nc2nc(N/N=C\c3ccc4c(c3)OCO4)nc(N3CCCCC3)n2)cc1`, the AC50 result is “inactive”.

As for `COc1ccc(NC(=O)C(=O)NNC(=O)c2cccs2)c(OC)c1`, the AC50 result is “inactive”.

For `Cc1nn(Cc2ccccc2Cl)c(C)c1NC(=O)CCCn1nc(C)c([N+](=O)[O-])c1C`, the AC50 entry is “inactive”.

`COc1cccc(Nc2ncc3nc(-c4ccc(Cl)cc4)c(=O)n(CCC#N)c3n2)c1`: the AC50 entry was “inactive”.

`COc1cc(CNC(C)(C)CO)ccc1OCC(=O)Nc1ccc(Br)cc1`: the AC50 was 5.01 µM (active).

With `C/C=C\C[C@H](C)[C@H](O)[C@H]1C(=O)N[C@@H](CC)C(=O)N(C)CC(=O)N(C)[C@@H](CC(C)C)C(=O)N[C@@H](C(C)C)C(=O)N(C)[C@@H](CC(C)C)C(=O)N[C@@H](C)C(=O)N[C@@H](C)C(=O)N(C)[C@@H](CC(C)C)C(=O)N(C)[C@@H](CC(C)C)C(=O)N(C)[C@@H](C(C)C)C(=O)N1C`, the AC50 entry is “inactive”.

`O=C(CCc1ccccc1)NNC(=O)c1ccco1`: the AC50 entry was “inactive”.

For `CCNc1nc(NCC)nc(ON=C(C)C)n1`, the AC50 entry was “inactive”.

On to `Cc1ccc2[nH]c3c(c2c1)CN(C(=O)CN1c2ccc(F)cc2CCC1C)CC3` (configuration not stated), for which the AC50 entry is “inactive”.

For the compound `COc1cccc(-c2ccc3ncnc(N(C)Cc4ccco4)c3c2)c1`, the concentration at half-maximal activity (AC50) was 10 µM (active).

For the compound `CCN(CC)CCCCCCCCOC(=O)c1cc(OC)c(OC)c(OC)c1`, the half-maximal activity concentration (AC50) was 31.6 µM (active).

With `N[C@H](CCC(=O)N[C@H](CSN=O)C(=O)NCC(=O)O)C(=O)O`, the AC50 entry is “inactive”.

As for `Cn1c(=O)c(-c2cccc(Cl)c2)nc2cncnc21`, the AC50 result was “inactive”.

`COC(=O)c1cc2n(n1)CCN(Cc1ccccc1F)C2=O`: the AC50 result is “inactive”.

As to `O=C1C[C@@H](O)[C@@H](O)[C@H]2[C@@H]3C(=O)N(Cc4ccccc4)C(=O)[C@@H]3CC[C@H]12`, the activity, negative = inhibition is -0.874% [at 11.4 µM] (inactive) and 9.9% [at 11.4 µM] (inactive).

In the case of `CSc1nc2ccccc2cc1/C=C(\C#N)c1ccccc1`, the AC50 result was “inactive”.

`Cn1ncc(C#N)c1/N=C/N1CCCCCC1`: the AC50 result was “inactive”.

With `COc1ccccc1-c1nc(N2CCN(C)CC2)c2ccccc2n1`, the AC50 result was “inactive”.

Take `O=C(Nc1ccccc1)N1CCC2(CC1)CCN(C(=O)c1ccco1)CC2`: the AC50 entry is “inactive”.

Take `O=C(NNS(=O)(=O)c1cc(Cl)cc(Cl)c1)c1sccc1-n1cccc1`: the AC50 result is “inactive”.

In the case of `CCn1c(SCc2ccc(C)cc2)nnc1-c1nn(-c2ccccc2)ccc1=O`, the AC50 entry is “inactive”.

Regarding `CCOC(=O)c1ccc(-c2ccc(CO)o2)cc1`, the AC50 result is “inactive”.

On to `COc1ccc(C(=O)N2CCC3(CCN(C)CC3)CC2)cc1`, for which the AC50 result was “inactive”.

Turning to `Cc1cc(N2CCOCC2)ncc1[N+](=O)[O-]`, the AC50 entry is “inactive”.

Take `C[C@@H](C(=O)O)[C@H]1C[C@]1(C)[C@H](NC(=O)OCc1ccccc1)c1ccccc1`: the AC50 entry was “inactive”.

`CC(=O)NNC(=O)C(O)(c1ccccc1)c1ccccc1`: the AC50 result was “inactive”.

Take `COc1ccc(-c2nnc(SCc3cccc(C)c3)n2N)cc1`: the AC50 was 14.1 µM (active).

Turning to `CCOC(=O)C1CCCN(C(=O)C2CCN(S(=O)(=O)N3CCC4(CC3)OCCO4)CC2)C1` (configuration not stated), the AC50 result is “inactive”.

`CCC(=S)/C=C1\Sc2ccccc2N1CCCS(=O)(=O)O`: the AC50 result was “inactive”.

With `CS(=O)(=O)Nc1cccc(-c2nc(N3CCNCC3)c3ccccc3n2)c1`, the half-maximal activity concentration (AC50) was 10 µM (active).

Regarding `CN(C)CCCNc1c(C(=O)O)cnc2c1cnn2C`, the AC50 result is “inactive”.

As to `Clc1ccccc1CNCC1CCC(CNCc2ccccc2Cl)CC1` (configuration not stated), the concentration at half-maximal activity (AC50) was 12.6 µM (active).

`CCOC(=O)c1c(C)c(C(=O)N2CCCCCC2)c(C)n1C`: the concentration at half-maximal activity (AC50) is 11.2 µM (active).

For the compound `COC(=O)C1=C(C)NC(C)=C([N+](=O)[O-])[C@H]1c1ccccc1C(F)(F)F`, the AC50 entry is “inactive”.

As for `O=C(CCNS(=O)(=O)c1cccs1)N1CCc2ccccc2C1`, the AC50 is 12.6 µM (active).

Consider `CC(C)CCNC(=O)C12CN(Cc3ccccc3)CC1C(c1cccc([N+](=O)[O-])c1)=NO2` (configuration not stated), for which the AC50 result was “inactive”.

On to `COc1ccc(S(=O)(=O)N(CC(=O)N2CCCC2)Cc2ccccc2)cc1`, for which the AC50 entry is “inactive”.

As for `Cc1ccc(C(C2C(=O)CC(C)(C)CC2=O)C2C(=O)CC(C)(C)CC2=O)s1`, the AC50 entry is “inactive”.

`COc1ccc(C(=O)CN2C(=O)NC(C)(c3ccccc3)C2=O)cc1OC` (configuration not stated): the AC50 entry is “inactive”.

Turning to `O=C(Oc1ccccc1)N1CCC2(CC1)CCN(c1ncccn1)CC2`, the AC50 entry was “inactive”.

Consider `CC1(C)CC(=O)C2=C(C1)N(Cc1ccccc1)C(=O)C2(O)C(F)(F)F` (configuration not stated), for which the AC50 entry is “inactive”.

For the compound `COc1cc(N)c(Cl)cc1C(=O)OCCCN1CCCCC1`, the AC50 was 0.126 µM (active).

With `CN(C)CCCN1c2ccccc2Sc2cnccc21`, the AC50 was 1.58 µM (active).

Regarding `CCc1c(O)c2c(c(O)c1C(C)=O)C(=O)c1c(cc(O)c(C(=O)O)c1C(=O)O)C2=O`, the activity, negative = inhibition is 0.869% [at 11.4 µM] (inactive).

Turning to `CCOc1cccc(/C(O)=C2/C(=O)C(=O)N(Cc3cccnc3)C2c2ccco2)c1` (configuration not stated), the AC50 result is “inactive”.

Consider `O=c1c2ccccc2sc2c(CO)ccc(NCCN3CCCCC3)c12`, for which the AC50 is 1.26 µM (active).

Regarding `COc1ccc2c(c1)c(CC(=O)OCC(=O)O)c(C)n2C(=O)c1ccc(Cl)cc1`, the AC50 entry is “inactive”.

`Cc1ccc(/C=N\NC(=O)c2cc(OCC(F)(F)F)ccc2OCC(F)(F)F)cc1`: the AC50 entry is “inactive”.

As to `O=C(CSc1nc2ccccc2c(=O)n1Cc1ccccc1)NCc1ccco1`, the AC50 result was “inactive”.

In the case of `COc1ccc(C)cc1NC(=O)c1cc2cc3ccc(C)cc3nc2o1`, the AC50 entry was “inactive”.

As to `N#Cc1c(-c2ccccc2)cc(-c2ccccc2)nc1SCc1nnc(-c2ccccc2)o1`, the AC50 entry was “inactive”.

For the compound `CSc1nc(N)c2ncn([C@H]3O[C@H](COP(=O)(O)OP(=O)(O)O)[C@@H](O)[C@@H]3O)c2n1`, the AC50 entry is “inactive”.

On to `CCCS(=O)(=O)N1CCCC(C(=O)N2CCN(c3ccccc3)CC2)C1` (configuration not stated), for which the AC50 entry was “inactive”.

On to `CC(Oc1ccc(Cl)cc1)C(=O)/C=C/N(C)C` (configuration not stated), for which the AC50 result was “inactive”.

For `Cc1nc(-c2cccnc2)sc1C(=O)Nc1ccc(F)cc1F`, the AC50 entry is “inactive”.

Take `Clc1ccc(COn2c(-c3ccccc3)nc3ccccc32)cc1`: the half-maximal activity concentration (AC50) was 15.8 µM (active).
